Test results taken from PubChem BioAssay (EPA / NIEHS).
Activity calls are given as the source filed them. The calls were made as follows: active = hit-call score of the fitted dose curve at least 0.9, where 1 is the maximum; inactive = score below 0.9.

Assays:
[1] = read-out: Tumor necrosis factor (Homo sapiens) (UniProt P01375); assay: BSK_LPS_TNFa: BioMAP Diversity Plus: LPS Assay for Tumour Necrosis Factor alpha (TNFa) Biomarker Activity (AID 2283085); conditions: primary human HUVEC with PBMC; actives raise or lower the signal
Procedure, shortened: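 Read-out is ELISA of TNFa in primary human endothelial cell–PBMC co-cultures at 24 h after compound. Activity in either direction was fitted against DMSO.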

[2] = read-out: Vascular cell adhesion molecule 1 (VCAM1), VCAM1 (gene 7412); assay: BSK_LPS_VCAM1: BioMAP Diversity Plus: LPS Assay for Vascular cell adhesion molecule 1 (VCAM1) Biomarker Activity (AID 2283086); conditions: primary human HUVEC with PBMC; actives raise or lower the signal
Procedure, shortened: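 HUVEC + PBMC co-culture, LPS system; compound 24 h; VCAM-1 by ELISA; bidirectional fit vs DMSO control; parallel SRB (0.1%, TCA-fixed, 560 nm) for cytotoxicity.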

[3] = read-out: CD38, CD38 (gene 952); assay: BSK_SAg_CD38: BioMAP Diversity Plus: SAg Assay for CD38 Biomarker Activity (AID 2283087); conditions: primary human HUVEC with PBMC; actives raise or lower the signal
Procedure, shortened: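 Human HUVEC plus PBMC co-culture stimulated with superantigen; CD38 measured by ELISA 24 h after chemical dosing. Fluorescence read-out, bidirectional fit against DMSO; cytotoxicity tracked in parallel by SRB and Alamar Blue.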

[4] = read-out: CD40, CD40 (gene 958); assay: BSK_SAg_CD40: BioMAP Diversity Plus: SAg Assay for CD40 Biomarker Activity (AID 2283088); conditions: primary human HUVEC with PBMC; actives raise or lower the signal
Procedure, shortened: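 HUVEC/PBMC co-culture, 24 h post-dose; CD40 by ELISA, fluorescence intensity; bidirectional fit vs DMSO negative control.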

[5] = read-out: Monocyte Chemoattractant Protein-1 (MCP1), CCL2 (gene 6347); assay: BSK_SAg_MCP1: BioMAP Diversity Plus: SAg Assay for Monocyte Chemoattractant Protein-1 (MCP1) Biomarker Activity (AID 2283090); conditions: primary human HUVEC with PBMC; actives raise or lower the signal
Procedure, shortened: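 MCP-1 levels in the endothelial–PBMC SAg co-culture were quantified by ELISA at 24 h post-dosing; both increases and decreases versus DMSO scored. Cytotoxicity monitored by SRB total protein in parallel cultures.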

[6] = read-out: E-selectin (Homo sapiens) (UniProt P16581); assay: BSK_SAg_Eselectin: BioMAP Diversity Plus: SAg Assay for Eselectin Biomarker Activity (AID 2283091); conditions: primary human HUVEC with PBMC; actives raise or lower the signal
Procedure, shortened: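 E-selectin ELISA readout at 24 h post-dosing in human umbilical vein endothelial cell/PBMC co-culture; gain or loss of signal fitted relative to DMSO baseline.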

[7] = read-out: Monokine induced gamma interferon (MIG), CXCL9 (gene 4283); assay: BSK_SAg_MIG: BioMAP Diversity Plus: SAg Assay for Monokine induced gamma interferon (MIG) Biomarker Activity (AID 2283092); conditions: primary human HUVEC with PBMC; actives raise or lower the signal
Procedure, shortened: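 HUVEC plus human PBMC co-culture, chemicals dosed and MIG (CXCL9) quantified by ELISA at 24 h. Bidirectional curve fitting against DMSO as negative control and baseline, so both gain and loss of signal count as activity.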

[8] = BSK_SAg_PBMCCytotoxicity: PBMC Cytotoxicity Assessment in the BioMAP Diversity Plus: SAg Assay (AID 2283093); conditions: primary human HUVEC with PBMC;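 also: PBMC viability measured as Alamar Blue reduction fluorescence at 546/580 nm; fitted both ways against DMSO so a hit may be loss or gain of signal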;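 as to AC50: PBMC superantigen activated with SEB plus TSST-1 one hour after compound addition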
Procedure, shortened: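 HUVEC/PBMC co-culture; PBMC exposed to chemical 1 h before SEB and TSST-1 activation (20 ng/mL each), incubated 90 h, then Alamar Blue 6 h, fluorescence 546/580 nm. Bidirectional fit versus DMSO baseline.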

[9] = read-out: Interleukin-8 (IL8), CXCL8 (gene 3576); assay: BSK_SAg_IL8: BioMAP Diversity Plus: SAg Assay for Interleukin-8 (IL8) Biomarker Activity (AID 2283094); conditions: primary human HUVEC with PBMC; actives raise or lower the signal
Procedure, shortened: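 ELISA read-out of IL-8 in a primary human vascular co-culture (umbilical vein endothelium plus PBMC), taken 24 h after compound addition. Values derive from bidirectional fits against DMSO negative controls.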

[10] = read-out: CD69, CD69 (gene 969); assay: BSK_SAg_CD69: BioMAP Diversity Plus: SAg Assay for CD69 Biomarker Activity (AID 2283089); conditions: primary human HUVEC with PBMC; actives raise or lower the signal;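 as to AC50: cell surface CD69 protein quantified by ELISA with fluorescence detection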
Procedure, shortened: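 HUVEC co-cultured with PBMC were dosed with chemical, and CD69 was measured by ELISA with fluorescence read-out 24 h later. Bidirectional curve fitting used DMSO as negative control and activity baseline.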

Measured: AC50

E-selectin (Homo sapiens), sequence (P16581 whole entry, looked up): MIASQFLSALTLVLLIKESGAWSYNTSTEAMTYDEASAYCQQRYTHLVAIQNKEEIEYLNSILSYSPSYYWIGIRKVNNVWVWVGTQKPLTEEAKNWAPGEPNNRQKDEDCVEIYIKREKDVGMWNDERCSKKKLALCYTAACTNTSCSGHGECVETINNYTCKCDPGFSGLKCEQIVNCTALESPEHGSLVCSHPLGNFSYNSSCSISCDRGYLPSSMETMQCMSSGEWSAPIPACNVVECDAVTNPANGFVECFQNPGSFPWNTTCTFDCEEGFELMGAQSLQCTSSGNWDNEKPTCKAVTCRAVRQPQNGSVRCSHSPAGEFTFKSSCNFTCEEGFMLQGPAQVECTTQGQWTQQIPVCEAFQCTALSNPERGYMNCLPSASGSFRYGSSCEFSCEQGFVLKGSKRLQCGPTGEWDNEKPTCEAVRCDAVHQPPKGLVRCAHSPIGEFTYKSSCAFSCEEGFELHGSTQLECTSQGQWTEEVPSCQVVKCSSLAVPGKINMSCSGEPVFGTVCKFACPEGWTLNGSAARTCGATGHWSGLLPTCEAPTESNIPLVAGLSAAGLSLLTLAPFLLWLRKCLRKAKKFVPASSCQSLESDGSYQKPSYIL
Tumor necrosis factor (Homo sapiens), sequence (P01375 whole entry, looked up): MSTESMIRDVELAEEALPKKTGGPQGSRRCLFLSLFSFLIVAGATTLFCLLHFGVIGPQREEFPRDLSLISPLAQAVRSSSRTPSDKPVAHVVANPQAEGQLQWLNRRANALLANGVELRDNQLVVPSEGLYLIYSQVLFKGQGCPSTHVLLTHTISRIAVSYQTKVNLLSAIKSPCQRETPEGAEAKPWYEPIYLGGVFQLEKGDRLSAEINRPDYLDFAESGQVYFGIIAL

O=[N+]([O-])c1ccc2c3c(cccc13)CC2
active: [3] 20 µM
not listed: [10]
inactive: all other assays above

O=C(O)C(Cl)(Cl)Cl
inactive: all assays above

CCOP(=S)(OCC)Oc1ccc(S(C)=O)cc1 (centres undefined)
not listed: [10]
inactive: all other assays above

ClC(Cl)=C(Cl)C(Cl)=C(Cl)Cl
active: [1] 30.9 µM | [2] 31.4 µM | [8] 33.1 µM
not listed: [10]
inactive: all other assays above

ClC1(Cl)C2(Cl)C3(Cl)C4(Cl)C(Cl)(Cl)C5(Cl)C3(Cl)C1(Cl)C5(Cl)C24Cl (centres undefined)
active: [1] 0.149 µM
not listed: [10]
inactive: all other assays above

CC(C)c1ccc(CO)cc1
not listed: [10]
inactive: all other assays above

Nc1ncc([N+](=O)[O-])s1
not listed: [10]
inactive: all other assays above

CN(C)N=O
not listed: [10]
inactive: all other assays above

O=C(Nc1ccc2[nH]ccc2c1)c1cc2cc(F)ccc2n1Cc1cccc(F)c1
active: [1] 26.5 µM | [2] 11.9 µM | [3] 10.3 µM | [4] 8.2 µM | [5] 9.29 µM | [6] 12.8 µM | [7] 12.7 µM | [8] 9.98 µM | [9] 6.87 µM

CC(C)(C)CC(C)(C)c1ccc(O)cc1
active: [1] 10 µM | [3] 7.91 µM | [4] 7.96 µM | [5] 9.24 µM | [6] 9.86 µM | [7] 10.7 µM | [8] 8.43 µM | [9] 10.2 µM

NC(=S)Nc1ccccc1
not listed: [10]
inactive: all other assays above

BrCCBr
not listed: [10]
inactive: all other assays above

C[C@]12CCC(=O)C[C@@H]1CC[C@@H]1[C@@H]2CC[C@]2(C)[C@@H](O)CC[C@@H]12
active: [2] 29 µM | [5] 28.2 µM
not listed: [10]
inactive: all other assays above

CC(C)(c1ccccc1)c1ccc(O)c(C(C)(C)c2ccccc2)c1
active: [1] 12.3 µM | [2] 12.9 µM | [3] 10.5 µM | [10] 11.9 µM | [5] 9.77 µM | [6] 11.9 µM | [7] 11.4 µM | [8] 8.97 µM | [9] 11.4 µM

CCC(=O)C(CC(C)N(C)C)(c1ccccc1)c1ccccc1 (centres undefined)
not listed: [10]
inactive: all other assays above

O=[N+]([O-])c1ccc(O)c([N+](=O)[O-])c1
not listed: [10]
inactive: all other assays above

CCOP(=S)(OCC)Oc1nc(Cl)c(Cl)cc1Cl
inactive: [1] | [7]
active: [2] 29.2 µM | [3] 32.3 µM | [4] 33.1 µM | [5] 30.1 µM | [6] 28 µM | [8] 34.3 µM | [9] 20 µM

O=c1[nH]c(=O)[nH]c(=O)[nH]1
active: [9] 32.6 µM
not listed: [10]
inactive: all other assays above

O=C(O)CCC(F)(C(F)(F)F)C(F)(F)F
not listed: [10]
inactive: all other assays above

CC(=O)[O][Hg][c]1ccccc1
active: [1] 1.62 µM | [2] 2.4 µM | [3] 0.56 µM | [4] 1.46 µM | [5] 1.04 µM | [6] 1.58 µM | [7] 1.78 µM | [8] 0.318 µM | [9] 11.9 µM

CCSC(C)CC1CC(=O)C(C(CC)=NOC/C=C/Cl)=C(O)C1 (centres undefined)
not listed: [10]
inactive: all other assays above

COP(=S)(OC)Oc1ccc(Sc2ccc(OP(=S)(OC)OC)cc2)cc1
active: [3] 14.5 µM | [4] 14.8 µM | [5] 26.9 µM | [6] 30.4 µM | [9] 9.59 µM
inactive: [1] | [2] | [7] | [8]

CCCCCCCCc1ccc(O)cc1
active: [1] 33.6 µM | [2] 30.5 µM | [3] 31.2 µM | [4] 32.2 µM | [5] 32.6 µM | [6] 29.2 µM | [7] 35.6 µM | [8] 29 µM | [9] 32.2 µM

CC1(C)Cc2cccc(O)c2O1
not listed: [10]
inactive: all other assays above

CCOC(=O)/C=C(C)/C=C/C[C@@H](C)CCCC(C)C
inactive: [7]
active: [1] 33.2 µM | [2] 25.7 µM | [3] 30.7 µM | [4] 25.8 µM | [5] 29 µM | [6] 22.4 µM | [8] 26.4 µM | [9] 20 µM

CC(=O)C(Cl)C(=O)N(C)C (centres undefined)
inactive: [7]
active: [1] 9.78 µM | [2] 20 µM | [3] 20 µM | [4] 20 µM | [5] 20 µM | [6] 25.4 µM | [8] 7.81 µM | [9] 14.1 µM

C=CC(=O)OCCCCCC(C)C
not listed: [10]
inactive: all other assays above

CC(C)(C)c1cc(O)ccc1O
active: [1] 9.38 µM | [2] 8.15 µM | [3] 8.22 µM | [4] 8.26 µM | [5] 8.93 µM | [6] 5.56 µM | [7] 11.4 µM | [8] 3.17 µM | [9] 7.38 µM

ClC1=C(Cl)[C@]2(Cl)[C@H]3[C@H]([C@H]4C=C[C@H]3C4)[C@@]1(Cl)C2(Cl)Cl
active: [1] 0.296 µM | [3] 4.55 µM | [4] 4.46 µM | [8] 20 µM
not listed: [10]
inactive: all other assays above

C=C(C)C(=O)[O][Sn]([CH2]CCC)([CH2]CCC)[CH2]CCC
active: [1] 0.34 µM | [2] 0.148 µM | [3] 0.248 µM | [4] 0.148 µM | [5] 0.352 µM | [6] 0.147 µM | [7] 0.148 µM | [8] 0.236 µM | [9] 0.31 µM

CCOP(=S)(OCC)SCCS(=O)(=O)CC
not listed: [10]
inactive: all other assays above

Nc1cccc2ccccc12
not listed: [10]
inactive: all other assays above

CCN1CCC2(CC1)COc1cc3c(cc12)N(C(=O)c1ccc(-c2ccc(-c4nnc(C)o4)cc2C)cc1)CC3
active: [1] 14.3 µM | [2] 22.6 µM | [3] 12.8 µM | [4] 18.7 µM | [5] 12.6 µM | [6] 13.3 µM | [7] 30.8 µM | [8] 12.6 µM | [9] 12.3 µM

CC(C)CCCCCCOC(=O)c1ccccc1C(=O)OCCCCCCC(C)C
active: [6] 0.016 µM
not listed: [10]
inactive: all other assays above

ClCC(Cl)CCl
not listed: [10]
inactive: all other assays above

CCNc1nc(NC(C)(C)C)nc(SC)n1
not listed: [10]
inactive: all other assays above
